PfM18AAP inh = PfM18AAP enzyme inhibition | hit rate 1.2% among 290,000 | recombinant PfM18AAP, H-Glu-NHMec fluorogenic cleavage | inhibition, % at 7.35 µM;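 active = inhibition above the campaign mean inhibition over all tested compounds plus 3 SD, cut at about 28% in these data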
H9c2 protect = modulators protecting cardiomyocytes from myocardial damage. H9c2 cardiomyocytes, H2O2 injury protection, ATPLite, 2 h. protection from H2O2 cell death, % at 20 µM. hit rate 0.63% among 360,000;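 active = compounds giving at least 50% protection of heart cells from peroxide-induced death in the single-dose screen, raw or plate-pattern-corrected value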
PHOSPHO1 block = inhibitors of human PHOSPHO1 phosphatase | Q8TCT1 | recombinant PHOSPHO1, absorbance phosphatase assay | inhibition, % at 13.3 µM | hit rate 1.1% among 290,000 | AID 1565; in the data active = inhibition above about 60%
Target sequence (Q8TCT1 whole entry, looked up): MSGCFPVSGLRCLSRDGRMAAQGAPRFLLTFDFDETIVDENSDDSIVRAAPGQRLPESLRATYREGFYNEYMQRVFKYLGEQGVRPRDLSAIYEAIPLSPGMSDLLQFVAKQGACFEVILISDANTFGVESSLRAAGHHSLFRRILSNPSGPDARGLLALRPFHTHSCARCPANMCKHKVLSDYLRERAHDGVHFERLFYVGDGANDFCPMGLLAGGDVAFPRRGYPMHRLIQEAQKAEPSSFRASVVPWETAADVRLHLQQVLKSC
ALR inh = blocks human ALR sulfhydryl oxidase activity; purified ALR, DTT oxidation, H2O2 HRP-luminol luminescence; P55789; AID 485317; hit rate 3.8% among 290,000; inhibition, % (concentration not given with the values);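 active = mean replicate inhibition above about 79%, with every replicate also reaching it, limit read from the data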
Target sequence (P55789 whole entry, looked up): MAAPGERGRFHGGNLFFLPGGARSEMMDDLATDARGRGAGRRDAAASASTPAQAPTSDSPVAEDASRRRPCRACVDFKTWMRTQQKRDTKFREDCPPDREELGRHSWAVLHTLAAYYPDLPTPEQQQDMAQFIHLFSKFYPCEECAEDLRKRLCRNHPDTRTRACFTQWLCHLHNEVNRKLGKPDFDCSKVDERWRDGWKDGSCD
PfG6PD inh = PfG6PD (Plasmodium falciparum) enzyme inhibition; PfGluPho enzyme, NADPH resazurin-diaphorase fluorescence; inhibition, % at 20 µM; hit rate 0.78% among 350,000; AID 504690;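 active = inhibition reaching at least a set limit at 20 µM in the primary screen, cut at about 59% in these data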
Each line names hits and unclear results; the compound was inactive in the other large screens. Only some compounds are listed: those with a hit (about 5.6% of all), similar ones and a draw of the others.

Cn1c2ccccc2c2cc(/C=C(\NC(=O)c3ccccc3)C(=O)O)ccc21	ALR inh 85.7
Cc1ccc2oc(=O)c3cc(C(=O)N4CCN(C(=O)c5ccco5)CC4)sc3c2c1	none (no result: H9c2 protect, PfG6PD inh)
Cc1ccc(NC2CCCN(C(=O)C3CCCC3)C2)cc1C (configuration not stated)	ALR inh 99
O=C1C(=O)c2ccccc2C([O-])=C1[n+]1ccccc1	none
S=C(NCc1ccco1)Nc1ccc(Cl)c(Cl)c1	PHOSPHO1 block 72
CC1(C)CC(=O)C2=C(C1)N(Cc1ccco1)C(=O)C2(NC(=O)c1ccc(Cl)cc1Cl)C(F)(F)F (configuration not stated)	ALR inh 98.0
CCn1c(COc2ccc(OC)cc2)nnc1SCc1nc2ccccc2c(=O)[nH]1	none (no result: H9c2 protect, PfG6PD inh)
CN(Cc1ccccc1)C(=O)c1ccc(Cc2cn(C)c3ccccc23)nc1	none (no result: PfM18AAP inh, PHOSPHO1 block, ALR inh, PfG6PD inh)
COc1cc(C)ccc1OCc1cc(C(=O)N2CCN(C)C[C@@H]2c2ccccc2)no1	none
CN(CCCNC(=O)CCC(=O)N1CCOc2ccc(Cl)cc21)Cc1ccccc1	ALR inh 93
O=C(Nc1ccccc1N1CCOCC1)c1cccc(NS(=O)(=O)c2ccc(F)c(F)c2)c1	none
Cc1ccc2[nH]c(C(=O)O)c(NC(=O)CN3CCN(c4cccc(C)c4C)CC3)c2c1	ALR inh 94
COc1ccc(OC)c2c(C)cc(N3CCCN(C)CC3)nc12	ALR inh 97.5
CCCCOc1cccc(NC(=O)CSc2nccn2C)c1	ALR inh 99
COCCCN1C(=O)C(CC(=O)NCCCCc2ccccc2)CC(C(=O)N(C(C)C)C(C)C)=C1C (configuration not stated)	none (no result: PfM18AAP inh, PHOSPHO1 block, ALR inh, PfG6PD inh)
COc1ccc(S(=O)(=O)N2CCOC2CNC(=O)C(=O)NCCCN2CCOCC2)cc1C (configuration not stated)	none
CN(CCc1ccccc1)C(C(=O)Nc1ccc2c(c1)OCCO2)C1CC1 (configuration not stated)	none (no result: PfM18AAP inh, PHOSPHO1 block, ALR inh, PfG6PD inh)
CN(C)c1cccc(C(=O)NNC(=O)NC2CCCCC2)c1	none
NC(=O)c1ccc(NC(=O)COc2cccc3c2CCNC3=O)cc1	H9c2 protect 79 (no result: PfM18AAP inh, PHOSPHO1 block, ALR inh)
Cn1c(-c2sccc2OCc2ccccc2)n[nH]c1=S	PHOSPHO1 block 99, ALR inh 97
COc1ccc(/C=N/NC(=O)/C(=C/c2ccccc2)CCO)cc1	none
COc1ccc(CCn2c(C)cc(C(=O)CSc3nnnn3-c3ccccc3)c2C)cc1	PHOSPHO1 block 71
Cc1nc2sc(C(=O)O)c(N)c2c2c1COC(C)(C)C2	PHOSPHO1 block 66
CC(=O)c1ccc(OCCOc2ccc([N+](=O)[O-])cc2)cc1	none
Cc1cc2nnc(SC3CCOC3=O)n2c2ccccc12 (configuration not stated)	PHOSPHO1 block 74
CC1(C)C(=O)OC(c2ccc([N+](=O)[O-])cc2)C(C)(C)C1=O (configuration not stated)	none
CN(C)c1ccc(Nc2cc(Cl)ncn2)cc1	ALR inh 99
CC(C)CC(=O)Nc1ccc(C(=O)NNC(=S)NC(=O)C2CCCCC2)cc1	PHOSPHO1 block 93
COc1ccc(C)cc1NC(=O)CSc1ccc(-c2ccccn2)nn1	none
S=C(NCCN1CCOCC1)N/N=C/c1ccccc1	none
Cc1ccc(NC2CCCN(C(=O)c3cnsn3)C2)cc1C (configuration not stated)	ALR inh 99
Cc1ccc2cc(C3C(C#N)=C(N)Oc4c3ccc3cccnc43)c(=O)[nH]c2c1 (configuration not stated)	H9c2 protect 70
N#Cc1c(/N=C/c2ccc(-c3ccc(C(=O)O)c(Cl)c3)o2)sc2c1CCCC2	ALR inh 99 (no result: PfM18AAP inh, PHOSPHO1 block)
CCN1/C(=C/c2ccc3cccc(C)c3[n+]2CC)Sc2ccccc21	none
Cc1oc(-c2ccc(Cl)cc2)nc1CS(=O)CC(=O)NC1CC1 (configuration not stated)	ALR inh 99
O=C(CSc1nc(NS(=O)(=O)c2ccccc2)cc(=O)[nH]1)Nc1ccc(Cl)cc1	none (no result: ALR inh)
CC(=O)CSc1cc(-c2ccccc2)nc2ncnn12	ALR inh 98
COc1cc(NC(C)CCCNC(C)C)c2ncccc2c1OC (configuration not stated)	none (no result: PfM18AAP inh, PHOSPHO1 block, ALR inh)
COc1ccccc1Nc1ccc([N+](=O)[O-])cc1N	PfM18AAP inh 31 (no result: ALR inh)
Cc1cc(C)nc(SCC(=O)Nc2ccccc2[N+](=O)[O-])n1	none
CCOC(=O)C1CCN(c2cc3c(cc2NC(=O)c2ccc(OC)c(OC)c2)n(C)c(=O)n3C)CC1	H9c2 protect 54.5
CC(C)(C)c1ccc(-n2ncc3c2CCCC3NC(=O)c2ccco2)cc1 (configuration not stated)	none (no result: PfM18AAP inh, PHOSPHO1 block, ALR inh)
COC(=O)[C@]1(Cc2ccccc2)N[C@H](CN(C)C(=O)Nc2ccc(Cl)cc2)[C@@H]2C(=O)N(C)C(=O)[C@@H]21	none (no result: PfM18AAP inh, PHOSPHO1 block, ALR inh)
Cc1c(C(=O)NCc2ccccc2C(F)(F)F)sc(=O)n1Cc1ccc(Cl)c(Cl)c1	none (no result: PfM18AAP inh, PHOSPHO1 block, ALR inh, PfG6PD inh)
COc1ccc(N/N=C(\C=N\O)C(=O)c2ccc(OC)cc2)cc1	ALR inh 93.1
Cc1ccc(S(=O)(=O)N2[C@@H](c3ccccc3F)C(C(=O)O)=CC[C@H]2c2cccc(Cl)c2)cc1	none (no result: PfM18AAP inh, PHOSPHO1 block)
CCOC(=O)Cn1c(=NC(=O)c2cc(-c3cccs3)nc3ccccc23)sc2cc(S(N)(=O)=O)ccc21	H9c2 protect 75
CSc1nc(N)nc2c1ncn2CC(=O)NCCNc1ccc([N+](=O)[O-])cn1	none (no result: PfM18AAP inh, PHOSPHO1 block, ALR inh)
COc1ccc(N2CCN(C(=O)CNC(=O)Cc3ccc(Cl)cc3)CC2)cc1	none
N#C/C(=N\Nc1ccc(Cl)cc1)C(=N)N1CCCCCC1	none (no result: ALR inh)
O=C(c1ccccc1)N(c1ccccc1)c1nccc2ccccc12	none (no result: PfM18AAP inh, PHOSPHO1 block, ALR inh)
COc1ccccc1C(O)(C(=O)NNc1cccc(C)c1)c1ccccc1OC	ALR inh 95.4
COc1cc(C(=O)Nc2scc(-c3ccc(Br)cc3)c2C(=O)O)cc(OC)c1OC	PfG6PD inh 59 (no result: PHOSPHO1 block)
Cc1ccsc1C(=O)Nc1ccccc1N1CCCC1	ALR inh 98.7 (no result: PfM18AAP inh, PHOSPHO1 block)
CCn1c(-c2cccc(Cl)c2)n[nH]c1=S	PHOSPHO1 block 95
COc1ccc(CCNC(=O)CSc2ccc3nnc(CCNC(=O)c4ccccc4)n3n2)cc1OC	none
CCOC(=O)C1=C(COC(=O)[C@@H](NC(=O)c2cccc(C)c2)C(C)C)NC(=O)NC1C (some centres not stated)	none (no result: PfM18AAP inh, PHOSPHO1 block)
COc1ccccc1OCC(=O)Nc1sc2c(c1C(=O)NCC1CCCO1)CCC2 (configuration not stated)	H9c2 protect 64
COc1cc(C2N(c3cccc(Cl)c3)C(=O)C3CCCN32)cc(OC)c1OC (configuration not stated)	none (no result: ALR inh)
c1ccc(Oc2cccc(Oc3ccccc3)n2)cc1	none (no result: PfM18AAP inh, PHOSPHO1 block)
Cc1ccc(-c2nc(-c3ccc(Cl)cc3)sc2CC(=O)O)c(C)c1	ALR inh 99
Cc1c(C(=O)N(C)Cc2ccc(F)cc2)sc(=O)n1Cc1ccccc1C#N	none (no result: PfM18AAP inh, PHOSPHO1 block, ALR inh, PfG6PD inh)
COc1ccccc1OCCNC(=O)CNC(=O)c1ccc(C(C)(C)C)cc1	none (no result: PfM18AAP inh, PHOSPHO1 block, ALR inh)
NC(=O)c1ccc(NC(=O)CS(=O)(=O)c2cn(CC(=O)N3CCCCC3)c3ccccc23)cc1	none
CCOc1cc(N2CCOCC2)c(OCC)cc1NC(=O)CN1C(=O)NC(CC)(c2ccc(F)cc2)C1=O (configuration not stated)	none (no result: PfM18AAP inh, PHOSPHO1 block, ALR inh)
COC(=O)Cc1ccc(OC2(C)CCN(Cc3csc4ccccc34)C2)cc1 (configuration not stated)	none (no result: PfM18AAP inh, PHOSPHO1 block, ALR inh, PfG6PD inh)
CCn1c(-c2cc(Cl)ccc2OC)n[nH]c1=S	PHOSPHO1 block 89, ALR inh 92
Fc1ccc(-c2ccnc(=S)[nH]2)cc1	ALR inh 99
Cc1sc2nc(CSC(C)C(=O)Nc3ccc(C(N)=O)cc3)[nH]c(=O)c2c1C (configuration not stated)	ALR inh 99.6 (no result: PfM18AAP inh, PHOSPHO1 block)

Bioassay records (PubChem BioAssay)
